Source: PubChem BioAssay (Tox21)
Inconclusive results are not listed. Activity calls are given as the source filed them. Unless noted, the call rests on the fitted dose curve; in most records, active means well fitted curve in the direction sought with a large enough effect in the repeat runs; inconclusive means weak or mixed curves; inactive means no such curve, though single readings can be large; an effect the other way counts as inactive or inconclusive.

Columns and labels:
[1] = qHTS assay to identify small molecule agonists of the hypoxia (HIF-1) signaling pathway - cell viability counter screen (AID 1224844; calls by dose curve; further: nearly all actives have a fitted effect of over 50% in size)
Summary of the method: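 HRE-bla ME-180 cells in medium with 0.5% dialyzed FBS were preincubated 5 hrs at 37C, exposed to compounds for 17 hrs, then viability was read as CellTiter-Glo luminescence after 30 min at room temperature, in the reporter wells.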

[2] = qHTS assay to identify small molecule agonists of H2AX (AID 1224845; active means well fitted activation curve with a large enough effect in the signal ratio in the repeat runs, not every such curve was filed as active; the % refers to the signal ratio)
Summary of the method: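 Wild-type CHO-K1 cells plated overnight, then exposed 3 hr at 37C to compounds at 15 concentrations (0.76% DMSO). Lysed, then HTRF anti-pH2AX(S139)-cryptate/anti-H2AX-d2 detection after 24 hr at room temperature; emissions 665 and 620 nm.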

[3] = qHTS assay to identify small molecule agonists of H2AX - cell viability counter screen (AID 1224847; calls by dose curve; further: top concentration of the series differs between compounds; nearly all actives have a fitted effect of over 30% in size)
Summary of the method: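 After overnight plating of 1000 CHO-K1 cells per well, a 15-concentration compound series was applied for 3 hr at 37C. Luminescence from CellTiter-Glo, read following 30 min at room temperature, reflected cell viability.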

[4] = qHTS assay to identify small molecule antagonists of the estrogen related receptor (ERR) signaling pathway from Tox21 library (AID 1224848); further: nearly all actives have a fitted effect of over 50% in size
Summary of the method: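 Screening used an ERR reporter line supplied by NTP, exposed for 18 h at 37 C to library compounds delivered in DMSO. Signal was luciferase luminescence developed with ONE-Glo at room temperature for 30 min.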

[5] = qHTS assay to identify small molecule agonists of the estrogen related receptor (ERR) signaling pathway from Tox21 library (AID 1224849; calls by dose curve; further: nearly all actives have a fitted effect of over 15% in size); conditions: ERR reporter cell line, ONE-Glo luciferase, 18 h; at 92.4 µM (top of the series) unless noted
Summary of the method: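 ERR reporter cell line (NTP) seeded, rested 6 h at 37 C/5% CO2, then pinned with Tox21 compounds in DMSO. After 18 h at 37 C, ONE-Glo luciferase luminescence was read following 30 min at room temperature.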

[6] = qHTS RealTime-Glo MT Cell Viability Assay in HepG2 cells - 24 hour (AID 1224867); further: nearly all actives have a fitted effect of over 50% in size
Summary of the method: (§1)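 HepG2 suspension premixed with RealTime-Glo reagents is plated at 600 cells per well and left 5 h at 37 C/5% CO2. Compounds in DMSO then go in, and bioluminescence reflecting viable cell number is recorded over 40 h.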

[7] = qHTS RealTime-Glo MT Cell Viability Assay in HEK293 cells - 32 hour (AID 1224868); further: top concentration of the series differs between compounds; nearly all actives have a fitted effect of over 50% in size
Summary of the method: (§2)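 Reads taken at 0, 8, 16, 24, 32 and 40 h from the same wells. HEK293 cells (600/well) carried RealTime-Glo reagents from seeding, with compound added after a 5 h settle at 37 C.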

[8] = A CellTox Green Cytotoxicity Assay to monitor cytotoxicity in HEK293 cells - 0 hour (AID 1224869); further: nearly all actives have a fitted effect of over 50% in size
Summary of the method: (§3)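 HEK293 cells premixed with CellTox Green dye were seeded at 600 cells/well and left 5 h at 37 C/5% CO2 before pin transfer of 23 nL compound in DMSO. Fluorescence from dye bound to dead-cell DNA was read during 40 h treatment.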

[9] = qHTS RealTime-Glo MT Cell Viability Assay in HEK293 cells - 16 hour (AID 1224872)
Summary of the method: as §2

[10] = qHTS RealTime-Glo MT Cell Viability Assay in HepG2 cells - 8 hour (AID 1224873); further: nearly all actives have a fitted effect of over 55% in size
Summary of the method: (§4)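 HepG2 cells mixed with RealTime-Glo MT reagents (NanoLuc plus cell-permeant prosubstrate) were seeded at 600 cells/well, incubated 5 h at 37 C/5% CO2, then pinned with compounds in DMSO; nonlytic luminescence tracked viability during 40 h treatment.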

[11] = qHTS RealTime-Glo MT Cell Viability Assay in HEK293 cells - 40 hour (AID 1224874); conditions: RealTime-Glo luminescence; max response: stronger effect = lower value; further: nearly all actives have a fitted effect of over 50% in size
Summary of the method: (§5)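 HEK293 cells mixed with RealTime-Glo reagents (NanoLuc plus cell-permeant prosubstrate) at 600 cells/well, preincubated 5 h at 37 C/5% CO2, then given 23 nL compound in DMSO. Nonlytic luminescence from viable cells was read at 0, 8, 16, 24, 32 and 40 h.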

[12] = A CellTox Green Cytotoxicity Assay to monitor cytotoxicity in HEK293 cells - 24 hour (AID 1224875); further: nearly all actives have a fitted effect of over 45% in size
Summary of the method: as §3

[13] = qHTS RealTime-Glo MT Cell Viability Assay in HepG2 cells - 32 hour (AID 1224877); further: nearly all actives have a fitted effect of over 55% in size
Summary of the method: as §1

[14] = qHTS assay to identify small molecule agonists of the hypoxia (HIF-1) signaling pathway (AID 1224846; active means well fitted activation curve with a large enough effect in the signal ratio in the repeat runs, not every such curve was filed as active; the % refers to the signal ratio)
Summary of the method: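 HRE-bla ME-180 cells (beta-lactamase reporter under hypoxia response element) were plated at 2,000 cells/well in medium with 0.5% dialyzed FBS, rested 5 hrs, then given compounds in DMSO for 17 hrs at 37C, 5% CO2. Reporter induction was read with CCF4-AM FRET substrate.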

[15] = A CellTox Green Cytotoxicity Assay to monitor cytotoxicity in HEK293 cells - 40 hour (AID 1224871); further: nearly all actives have a fitted effect of over 45% in size
Summary of the method: as §3

[16] = A CellTox Green Cytotoxicity Assay to monitor cytotoxicity in HepG2 cells - 16 hour (AID 1224876); further: nearly all actives have a fitted effect of over 45% in size
Summary of the method: (§6)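 HepG2 cells were seeded together with the CellTox Green dye at 600 cells/well, left 5 h at 37 C/5% CO2, then given compounds in DMSO. Fluorescence from dye bound to dead-cell DNA was read repeatedly over 40 h of treatment at 37 C.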

[17] = A CellTox Green Cytotoxicity Assay to monitor cytotoxicity in HepG2 cells - 24 hour (AID 1224878); further: nearly all actives have a fitted effect of over 45% in size
Summary of the method: as §6

[18] = A CellTox Green Cytotoxicity Assay to monitor cytotoxicity in HepG2 cells - 40 hour (AID 1224879); further: nearly all actives have a fitted effect of over 40% in size
Summary of the method: as §6

[19] = qHTS RealTime-Glo MT Cell Viability Assay in HEK293 cells - 0 hour (AID 1224880)
Summary of the method: as §5

[20] = qHTS RealTime-Glo MT Cell Viability Assay in HepG2 cells - 40 hour (AID 1224870); further: nearly all actives have a fitted effect of over 50% in size
Summary of the method: as §4
On the % scale 0 is the no-effect control and ±100 the full control effect.

COc1ncnc(NS(=O)(=O)c2ccc(N)cc2)c1OC
inactive: Potency [1] | Potency [2] | Potency [3] | Potency [4] | activity change, positive = activation [5] 1.61% [at 42.5 µM] | Potency [6] | Potency [7] | Potency [8] | Potency [9] | Potency [10] | max response [11] -0.242% | Potency [12] | Potency [13]

CCCCCCCCOc1ccc(C(=O)O)cc1
inactive: Potency [1] | Potency [2] | outcome [14] | Potency [3] | Potency [6] | Potency [7] | Potency [8] | Potency [15] | Potency [9] | Potency [10] | max response [11] -8.38% | Potency [12] | Potency [16] | Potency [13] | Potency [17] | Potency [18] | Potency [19]

O[C@@H]1CO[C@H]2[C@@H]1OC[C@@H]2O
inactive: Potency [1] | Potency [2] | outcome [14] | Potency [3] | Potency [6] | Potency [7] | Potency [8] | Potency [20] | Potency [9] | Potency [10] | max response [11] 8.95% | Potency [12] | Potency [16] | Potency [13] | Potency [17] | Potency [18] | Potency [19]

CN1CCCN=C1COC(=O)C(O)(c1ccccc1)C1CCCCC1 (configuration not stated)
inactive: Potency [1] | Potency [2] | Potency [3] | Potency [4] | activity change, positive = activation [5] 6.85% [at 42.5 µM] | Potency [7] | Potency [8] | Potency [20] | Potency [15] | Potency [10] | Potency [12] | Potency [16] | Potency [13] | Potency [17] | Potency [18] | Potency [19]

Cc1cc2c(OCC(CNC(C)(C)C)OC(=O)c3ccccc3)cccc2[nH]1 (configuration not stated)
inactive: Potency [1] | Potency [2] | outcome [14] | Potency [3] | Potency [6] | Potency [8] | Potency [20] | Potency [9] | Potency [10] | max response [11] -21.5% | Potency [12] | Potency [16] | Potency [13] | Potency [19]

C=C(C)C(=O)OCCCCCCCCCCCCC
inactive: Potency [1] | Potency [2] | outcome [14] | Potency [3] | Potency [6] | Potency [7] | Potency [8] | Potency [20] | Potency [9] | Potency [10] | max response [11] 4.36% | Potency [12] | Potency [16] | Potency [13] | Potency [17] | Potency [18] | Potency [19]

COc1cc(C(=O)NCCCCCC(=O)O)cc(OC)c1OC
inactive: Potency [1] | Potency [2] | Potency [3] | Potency [4] | activity change, positive = activation [5] 1.72% [at 42.5 µM] | Potency [6] | Potency [7] | Potency [8] | Potency [20] | Potency [15] | Potency [9] | Potency [10] | max response [11] 1.12% | Potency [12] | Potency [13] | Potency [17] | Potency [18] | Potency [19]
